Measured values taken from PubChem BioAssay AID485297 (National Center for Advancing Translational Sciences (NCATS), 2010).
Hit rate of the full screen: of about 320,000 compounds, about 9,100 (2.8%) were called active. Entries that show only a call come without a potency. Inconclusive results (about 3%) are left out. The call rests on the fitted dose curve; in most records, active means well fitted activation curve with a large enough effect; inconclusive means small, poorly fitted or top-dose-only effect; inactive means no such curve, though single readings can be large or run the other way. This excerpt belongs to a sample that is enriched for actives.

assay: qHTS Assay for Rab9 Promoter Activators; details: Huh7 Rab9 promoter-luciferase reporter, luminescence, 24 h; series mostly up to 9.22 µM; further: nearly all actives have a fitted effect of over 60% in size
Procedure, shortened: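 Using Huh7 cells stably transfected with Rab9 promoter–luciferase, compounds were incubated 24 h at 37 °C, 5% CO2; luciferase luminescence was read 10 min after reagent addition.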
Potency means the concentration at half of the fitted maximal effect.

SMILES | Potency
COc1ccc(C(=O)NCc2ccc(C)cc2)cc1S(=O)(=O)N1CCCC1 | inactive
CN(Cc1ccccn1)Cc1nc(-c2ccc(Cl)cc2)no1 | inactive
Cc1nc(N2CCCCC2)sc1C=O | inactive
Cc1cc(C)cc(NC(=O)N2CCCCCCC2)c1 | inactive
Cc1cc(C(=O)OCC(=O)Nc2ccccc2Cl)c(C)o1 | inactive
Cc1cccc(N(C)C(=O)CN2C(=O)COc3ccc(S(=O)(=O)N4CCCCCC4)cc32)c1 | inactive
CCC(=O)c1cc(F)ccc1OCC(=O)Nc1ccc2c(c1)OCCO2 | inactive
COc1ccc(OC)c(NC(=O)c2sc3nc(C)cc(C)c3c2N)c1 | inactive
Cc1ccc2cc3cc(C(=O)N4CCCCCC4)oc3nc2c1 | 631 nM (active)
Cc1csc(SCC(=O)N(c2ccccc2)C(C)C)n1 | inactive
COc1cc(OC)cc(C(=O)OCC(=O)Nc2ccc(F)cc2F)c1 | inactive
Cn1c(=O)n(Cc2ccco2)c(=N)c2c3c(sc21)CCCC3 | inactive
CN(C)S(=O)(=O)c1cccc(NC(=O)COc2ccc3ccccc3c2)c1 | inactive
COc1ccc(/C=N/NS(=O)(=O)c2ccc(NC(C)=O)cc2)cc1 | inactive
CCC1(C)NC(=O)N(CC(=O)N2CCN(c3cccc(Cl)c3)CC2)C1=O (configuration not stated) | inactive
COCc1nnc(NC(=O)c2ccc3c(c2)OCO3)s1 | 2820 nM (active)
CC(Sc1ncnc2c1cnn2-c1ccccc1)C(=O)Nc1ccc(N2CCOCC2)cc1 (configuration not stated) | inactive
COc1ccc(-c2noc(CSc3ccc(C)cc3)n2)cc1 | inactive
CN(CC(=O)NC1CCN(Cc2ccccc2)CC1)S(=O)(=O)c1ccc(Cl)s1 | inactive
Cc1cc(C)cc(OCC(=O)Nc2ccc(N3CCOCC3)cc2N2CCOCC2)c1 | inactive
CCn1c2ccc(F)cc2c2nnc(SCCN3CCOCC3)nc21 | inactive
COc1ccc(/C=N/S(=O)(=O)c2ccccc2)cc1OC | inactive
O=C(NCc1ccc2c(c1)OCO2)c1ccc(Cl)s1 | inactive
O=S(=O)(NCCCCCCNS(=O)(=O)c1c(F)cccc1F)c1ccc2c(c1)OCCO2 | inactive

SMILES | Potency
CC(C)(C)c1ccc(/C=C/C(=O)Nc2ncccn2)cc1 | 3980 nM (active)
O=S(=O)(NCCCN1CCOCC1)c1ccc(F)c(Cl)c1 | inactive
COc1ccc(NC(=O)CSc2nnc(C3CC3)n2C)cc1S(=O)(=O)N1CCCCC1 | inactive
Cc1cc(/C=N/NC(=O)c2cccnc2)c(C)n1CC(C)C | 2820 nM (active)
CN(C(=O)COc1ncnc2c1cnn2-c1ccccc1)C1CCCCC1 | inactive
CN1CCCC(OC(=O)COc2ccc(Br)cc2)C1 (configuration not stated) | inactive
O=C(CSc1nnc(Nc2ccccc2)s1)Nc1cccnc1Cl | inactive
O=C(Nc1nnc(C2CC2)s1)c1ccccn1 | 447 nM (active)
c1ccc(CN=C2Nc3ccccc3CS2)nc1 | 891 nM (active)
Cc1ccc(NC(=O)c2cc(-c3ccccc3O)n[nH]2)cc1C | 2820 nM (active)
COCCn1c(C)cc(C2=NNC(=Nc3ccc(F)cc3)SC2)c1C | 3550 nM (active)
Clc1ccc(-c2cc(-c3ccccn3)on2)c(Cl)c1 | 100 nM (active)
CCOC(=O)c1ccc(NC2Nc3cc(C)nn3S2)cc1 (configuration not stated) | inactive
O=C(O)C1CCCCC1C(=O)Nc1ccc(Cl)cc1 (configuration not stated) | inactive
O=C(NCCCn1ccnc1)c1cc(-c2ccccc2)on1 | 3980 nM (active)
O=C(CNC(=O)OCc1ccccc1)NC1CCCCNC1=O (configuration not stated) | inactive
COc1cccc(C(=O)Nc2cccnc2)c1OC | inactive
Cc1ccc(-n2c(C)cc(C(=O)CN3C(=O)C(=O)N(C4CCCC4)C3=O)c2C)cc1 | inactive
COc1ccc(Oc2c(Cl)cnn(-c3ccccc3)c2=O)cc1 | inactive
Cc1cccc(C)c1NC(=O)CNC(=O)C1CCCC1 | inactive
Cc1cccc(NC(=S)NCCc2ccc(Cl)cc2)c1C | inactive
Nc1nonc1C(=O)NCCc1ccccc1 | inactive
C=CCn1c(=NC(=O)c2ccc(S(=O)(=O)N3CCCC3)cc2)sc2cc(NC(C)=O)ccc21 | inactive
Cc1cccn2c(=O)nc(SCC(=O)NCc3ccccc3Cl)nc12 | inactive

SMILES | Potency
Cc1ccc(C(=O)Cn2cc([N+](=O)[O-])nc2C)cc1 | inactive
Nc1c(C(=O)Nc2ccc3c(c2)OCCO3)nnn1Cc1ccccc1 | 1260 nM (active)
O=C(O[C@H]1[C@H](Cc2ccccc2)NS(=O)(=O)[C@H]2C[C@@H]3C=C[C@]12O3)c1ccc([N+](=O)[O-])cc1 | inactive
COc1ccc(S(=O)(=O)N2CCOCC2)cc1NC(=O)Cc1c(F)cccc1Cl | inactive
CC(C)n1c(COc2ccccc2)nc2ccccc21 | inactive
O=C(NCCc1ccc(C(F)(F)F)cc1)c1ccc2c(c1)OCO2 | inactive
CCN(CC)S(=O)(=O)c1ccc(CNC(=O)CN2C(=O)NC3(CCc4ccccc43)C2=O)cc1 (configuration not stated) | inactive
COc1ccccc1-n1c(-c2cc(-c3ccco3)[nH]n2)n[nH]c1=S | inactive
O=C(Nc1nnc(-c2ccccc2)o1)c1cc(-c2cccs2)nc2ccccc12 | inactive
Cc1ccc(NC(=O)c2csc3c2CCCC3)cc1 | 1410 nM (active)
COc1ccc2sc(-c3ccc(N(C)C)cc3)c(C#CCO)c2c1 | inactive
CCCN(CCC)c1ccc(C(O)c2nnc(-c3ccccc3)o2)cc1 (configuration not stated) | inactive
O=C(c1ccc2nc(N3CCOCC3)sc2c1)N1CCN(c2ccc(Cl)cc2)CC1 | inactive
CC(=O)c1sc(N/N=C/c2ccc(C(C)C)cc2)nc1C | 794 nM (active)
Cn1c(COc2ccc(Cl)cc2)nc2ccccc2c1=O | inactive
C=CCn1c(SCC(=O)NC(=O)Cc2ccccc2)nc2ccccc2c1=O | inactive
O=C(CSC(=S)N1CCCCC1)c1c(F)cccc1F | 1410 nM (active)
CCCN(CC1CC1)C(=S)NC(=O)c1ccccc1Br | inactive
COc1ccccc1C(=O)NCCC(=O)N(C)Cc1cccnc1 | inactive
CC(=O)Nc1ccc(NC(=O)CSc2nnc(C3CC3)n2-c2ccccc2)cc1 | inactive
O=C(Nc1ccc(NC(=O)c2cccs2)cc1)c1ccc2ccccc2c1 | inactive
CCOC(OCC)c1ccc(/C=C\c2nccc(N)n2)cc1 | 1780 nM (active)
CC(C)CCN1CCC(C)(NC(=O)c2ccccc2)C1=O (configuration not stated) | inactive
O=C(CSc1nc2ccccc2c(=O)n1-c1ccc(F)cc1)NC1CC1 | inactive
